Measurements from PubChem BioAssay AID1159580 (chemical genetic matrix, 2015).
Screen size: about 5,500 compounds; about 2,000 (36%) were called active. Roughly 18% stayed inconclusive and do not appear here. No stated cut-off is given here; in the data, active means normalized growth mostly below about 0.91 (no sharp cut-off); inconclusive means no clear call, values can overlap the other calls; inactive means mostly above about 0.92. Some of the results follow.

Experiment: chemical genetic growth profiling, strain panel (AID 1159580);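 further: tested at 20 µM; growth read once vehicle control cultures reached saturation at 30 °C; 1 = growth at the plate median or of vehicle wells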
Details: S. cerevisiae deletion strains, growth OD
[1] = locus YAR019C, strain CDC15, stronger effect = lower value
[2] = locus YBL105C, strain PKC1, stronger effect = lower value
[3] = locus YBR135W, strain CKS1, stronger effect = lower value
[4] = locus YBR136W, strain MEC1, stronger effect = lower value
[5] = locus YBR160W, strain CDC28, stronger effect = lower value
[6] = locus YDL017W, strain CDC7, stronger effect = lower value
[7] = locus YDL028C, strain MPS1, stronger effect = lower value
[8] = locus YDL101C, strain DUN1, stronger effect = lower value
[9] = locus YDL108W, strain KIN28, stronger effect = lower value
[10] = locus YDL132W, strain cdc53, stronger effect = lower value
[11] = locus YDL214C, strain PRR2, stronger effect = lower value
[12] = locus YDR052C, strain DBF4, stronger effect = lower value
[13] = locus YDR054C, strain cdc34, stronger effect = lower value
[14] = locus YDR226W, strain ADK1, stronger effect = lower value
[15] = locus YDR477W, strain SNF1, stronger effect = lower value
[16] = locus YER123W, strain YCK3, stronger effect = lower value
[17] = locus YER133W, strain GLC7, stronger effect = lower value
[18] = locus YFL009W, strain cdc4, stronger effect = lower value
[19] = locus YFL029C, strain CAK1, stronger effect = lower value
[20] = locus YFR003C, strain YPI1, stronger effect = lower value
[21] = locus YFR019W, strain FAB1, stronger effect = lower value
[22] = locus YFR028C, strain CDC14, stronger effect = lower value
[23] = locus YGR040W, strain KSS1, stronger effect = lower value
[24] = locus YGR052W, strain FMP48, stronger effect = lower value
[25] = locus YGR092W, strain DBF2, stronger effect = lower value
[26] = locus YHR030C, strain SLT2, stronger effect = lower value
[27] = locus YHR079C, strain IRE1, stronger effect = lower value
[28] = locus YHR082C, strain KSP1, stronger effect = lower value
[29] = locus YHR205W, strain SCH9, stronger effect = lower value
[30] = locus YIL147C, strain SLN1, stronger effect = lower value
[31] = locus YJL095W, strain BCK1, stronger effect = lower value
[32] = locus YJL128C, strain PBS2, stronger effect = lower value
[33] = locus YJL157C, strain FAR1, stronger effect = lower value
[34] = locus YJR016C, strain ILV3, stronger effect = lower value
[35] = locus YJR066W, strain TOR1 (second series), stronger effect = lower value
[36] = locus YJR066W, strain TOR1, stronger effect = lower value
[37] = locus YKL048C, strain ELM1, stronger effect = lower value
[38] = locus YKL067W, strain YNK1, stronger effect = lower value
[39] = locus YKL101W, strain HSL1, stronger effect = lower value
[40] = locus YKL193C, strain SDS22, stronger effect = lower value
[41] = locus YKL203C, strain TOR2, stronger effect = lower value
[42] = locus YLR113W, strain HOG1, stronger effect = lower value
[43] = locus YLR133W, strain CKI1, stronger effect = lower value
[44] = locus YLR403W, strain SFP1, stronger effect = lower value
[45] = locus YML070W, strain DAK1, stronger effect = lower value
[46] = locus YMR001C, strain CDC5, stronger effect = lower value
[47] = locus YMR205C, strain PFK2 (second series), stronger effect = lower value
[48] = locus YMR277W, strain FCP1, stronger effect = lower value
[49] = locus YNL006W, strain LST8, stronger effect = lower value
[50] = locus YNL020C, strain ARK1, stronger effect = lower value
[51] = locus YNL161W, strain CBK1, stronger effect = lower value
[52] = locus YNL183C, strain NPR1, stronger effect = lower value
[53] = locus YNL207W, strain RIO2, stronger effect = lower value
[54] = locus YNL222W, strain SSU72, stronger effect = lower value
[55] = locus YNL307C, strain MCK1 (second series), stronger effect = lower value
[56] = locus YOL078W, strain AVO1, stronger effect = lower value
[57] = locus YOL136C, strain PFK27, stronger effect = lower value
[58] = locus YOR061W, strain CKA2, stronger effect = lower value
[59] = locus YOR119C, strain RIO1, stronger effect = lower value
[60] = locus YOR231W, strain MKK1, stronger effect = lower value
[61] = locus YOR329C, strain SCD5, stronger effect = lower value
[62] = locus YPL031C, strain PHO85, stronger effect = lower value
[63] = locus YPL153C, strain RAD53, stronger effect = lower value
[64] = locus YPL204W, strain HRR25, stronger effect = lower value
[65] = locus YPL209C, strain IPL1, stronger effect = lower value
[66] = locus YPL256C, strain CLN2, stronger effect = lower value
[67] = locus YPR025C, strain CCL1, stronger effect = lower value
[68] = locus YPR106W, strain ISR1, stronger effect = lower value
[69] = locus YPR111W, strain DBF20, stronger effect = lower value
[70] = strain NNK1, stronger effect = lower value
[71] = strain TSCII, stronger effect = lower value

Measured: normalized growth

N#C/C(=N/Nc1cccc(C(F)(F)F)c1)C(=O)c1csc(-c2cccnc2)n1
inactive: [1] 0.96 | [2] 0.958 | [3] 0.955 | [4] 0.962 | [5] 0.961 | [6] 0.96 | [7] 0.962 | [8] 0.964 | [9] 0.963 | [10] 0.964 | [11] 0.83 | [12] 0.945 | [13] 0.939 | [14] 0.963 | [15] 0.762 | [17] 0.883 | [18] 0.96 | [19] 0.955 | [20] 0.961 | [22] 0.967 | [23] 0.832 | [29] 0.75 | [30] 0.96 | [32] 0.923 | [33] 0.802 | [34] 0.954 | [38] 0.854 | [40] 0.959 | [41] 0.763 | [44] 0.776 | [46] 0.964 | [47] 0.807 | [48] 0.955 | [49] 0.961 | [51] 0.956 | [53] 0.941 | [54] 0.96 | [56] 0.955 | [58] 0.85 | [59] 0.838 | [61] 0.966 | [65] 0.957 | [67] 0.956 | [68] 0.971 | [69] 0.958 | [70] 0.95 | [71] 0.954
active: [16] 0.56 | [21] 0.364 | [24] 0.566 | [25] 0.297 | [26] 0.115 | [27] 0.139 | [28] 0.292 | [31] 0.232 | [35] 0.578 | [36] 0.343 | [37] 0.632 | [39] 0.534 | [42] 0.34 | [43] 0.711 | [45] 0.578 | [50] 0.626 | [52] 0.46 | [55] 0.461 | [57] 0.529 | [60] 0.198 | [62] 0.484 | [63] 0.317 | [64] 0.464 | [66] 0.236

CS/C(Nc1cccc(C(F)(F)F)c1)=C(/C#N)S(=O)(=O)c1ccc(Cl)cc1
inactive: [1] 0.951 | [2] 0.945 | [3] 0.953 | [4] 0.941 | [5] 0.948 | [6] 0.948 | [7] 0.957 | [8] 0.953 | [9] 0.949 | [10] 0.953 | [11] 0.96 | [12] 0.932 | [13] 0.946 | [14] 0.931 | [15] 0.963 | [16] 0.941 | [17] 0.971 | [18] 0.942 | [19] 0.934 | [20] 0.944 | [21] 0.957 | [22] 0.948 | [23] 0.947 | [24] 0.943 | [25] 0.937 | [26] 0.996 | [27] 0.987 | [28] 1.01 | [29] 0.914 | [30] 0.953 | [31] 0.916 | [32] 0.935 | [33] 0.954 | [34] 0.944 | [35] 0.95 | [36] 0.988 | [37] 0.946 | [38] 0.972 | [39] 0.954 | [40] 0.951 | [41] 1 | [42] 0.882 | [43] 0.945 | [44] 0.925 | [45] 0.962 | [46] 0.948 | [47] 0.978 | [48] 0.956 | [49] 0.958 | [50] 0.943 | [51] 0.94 | [52] 0.992 | [53] 0.936 | [54] 0.957 | [55] 0.926 | [56] 0.951 | [57] 0.915 | [58] 0.985 | [59] 1.01 | [60] 0.94 | [61] 0.951 | [62] 0.956 | [63] 0.973 | [64] 0.911 | [65] 0.943 | [66] 0.981 | [67] 0.946 | [68] 0.954 | [69] 0.949 | [70] 0.947 | [71] 0.942
